The values that follow come from PubChem BioAssay (NCI).

This is part of a sample that, as a whole, favours compounds with a hit. Of some 83,000 tested, about 20% had one in any assay.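 Compound tested at a single concentration for 48 hours in 96-well plates; a percent growth value below 10 was scored as active.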 Unmarked numbers belong to inactive results. Activity calls are given as the source filed them.

Some test systems named below: NCI-H23 lung; NCI-H226 lung; NCI-H322M lung; HOP-62 NSCLC; NCI-H460 lung; HOP-92 NSCLC; NCI-H522 lung; A549/ATCC NSCLC; 786-0 renal; COLO 205 colon; DU-145 prostate; K-562 leukemia; MALME-3M melanoma; MDA-MB-231 breast; RXF 393 renal; SF-268 CNS; SF-295 CNS; SF-539 CNS; UACC-257 melanoma; M14 melanoma.
Holding throughout (test): NCI-60 one-dose screen, 48 h (100 = growth as untreated, 0 = no growth, -100 = all killed)
Conditions in all cases: 10 µM unless noted

Consider `O=C1/C(=C\c2cccn2C(=O)c2ccccc2)c2ccccc2N1c1c(Cl)cccc1Cl`, for which the growth in the test with NCI-H23 lung was 75.3%; in the test with NCI-H226 lung, 70.1%; in the test on NCI-H322M lung, 93.7%; in the test with HOP-62 NSCLC, 99.3%; in the test with NCI-H460 lung it was 94.8%; in the test on HOP-92 NSCLC, 81.5%. Also, the growth is 70.5% in the test on NCI-H522 lung; 77.3% with A549/ATCC NSCLC; 94% in the test on 786-0 renal; 98% with COLO 205 colon; 102% in the test on DU-145 prostate; 17.4% in the test on K-562 leukemia. The growth is 82.6% with MALME-3M melanoma; 74.6% in the test on MDA-MB-231 breast; 71.7% in the test on RXF 393 renal; 66.9% in the test on SF-268 CNS; 97.6% in the test with SF-295 CNS; 79.4% with SF-539 CNS. Moreover, the growth was 90.7% in the test on UACC-257 melanoma and 76% with M14 melanoma.

On to `Cc1ccc(-c2nc3ccccc3c(=O)n2/N=C/c2cccc3ccccc23)cc1`, for which the growth with NCI-H23 lung is 77.6%; with NCI-H226 lung, 79.2%; in the test with NCI-H322M lung it was 54.7%; in the test with HOP-62 NSCLC, 83.1%; in the test on NCI-H460 lung, 69.1%; with HOP-92 NSCLC, 74.2%. Also, the growth was 53.4% with NCI-H522 lung; 80.1% in the test with A549/ATCC NSCLC; 87.3% in the test with 786-0 renal; 73.8% in the test on COLO 205 colon; 96.9% with DU-145 prostate; 65.5% in the test on K-562 leukemia. For the same molecule, the growth was 68.6% in the test on MALME-3M melanoma; 66.8% in the test with MDA-MB-231 breast; 91.8% in the test on RXF 393 renal; 74.1% in the test with SF-268 CNS; 66.8% in the test with SF-295 CNS; 96.5% in the test with SF-539 CNS. The growth was 86.4% in the test with UACC-257 melanoma and 67.5% in the test with M14 melanoma.

Take `Oc1ccc(Nc2ncnc3c2sc2ncccc23)cc1`: the growth with NCI-H23 lung is 11.2%; in the test with NCI-H226 lung, 42.6%; in the test with NCI-H322M lung it was 47%; with HOP-62 NSCLC, 9.02% (active); in the test with NCI-H460 lung, 9.18% (active); in the test on HOP-92 NSCLC, 28.5%. Also, the growth in the test on NCI-H522 lung was 33.6%; with A549/ATCC NSCLC, 26.9%; in the test on 786-0 renal it was 12.5%; in the test with COLO 205 colon, 36%; in the test with DU-145 prostate, 17.2%; in the test with K-562 leukemia it was 38.2%. Besides, the growth with MALME-3M melanoma is 60.6%; with MDA-MB-231 breast, 64.4%; in the test on RXF 393 renal, 35.3%; with SF-268 CNS, 23.7%; with SF-295 CNS it was 15.1%; in the test with SF-539 CNS it was 5.87% (active). For the same molecule, the growth in the test with UACC-257 melanoma was 36.4%; with M14 melanoma, -19% (active).

`Cc1nc2ccc(Nc3nc(NCCN4CCOCC4)nc(Nc4ccc(F)cc4)n3)cc2n1Cc1ccccc1`: the growth in the test with NCI-H23 lung was 67%; with NCI-H226 lung it was 72.1%; in the test with NCI-H322M lung, 64.1%; in the test with HOP-62 NSCLC, 47.8%; in the test with NCI-H460 lung, 29.4%; in the test on HOP-92 NSCLC, 30.3%. For the same molecule, the growth was 58.7% in the test on NCI-H522 lung; 46.3% in the test with A549/ATCC NSCLC; 4.17% (active) with 786-0 renal; 1.19% (active) with COLO 205 colon; 59.2% in the test with DU-145 prostate; 3.04% (active) in the test with K-562 leukemia. Moreover, the growth was -41.7% (active) in the test on MALME-3M melanoma; 33.3% with MDA-MB-231 breast; 12% in the test on RXF 393 renal; 62.1% in the test with SF-268 CNS; -36.8% (active) in the test with SF-295 CNS; 29.8% in the test with SF-539 CNS. Further, the figures for the growth with UACC-257 melanoma and in the test on M14 melanoma were -65.3% (active) and -38.8% (active), respectively.

In the case of `C[C@@H]1C[C@H](N)C[C@H](c2ccncc2NC(=O)c2ccc(F)c(-c3c(F)cccc3F)n2)C1`, the growth in the test on NCI-H23 lung was 73.3%; in the test on NCI-H226 lung, 53.6%; in the test on NCI-H322M lung, 71%; in the test on HOP-62 NSCLC, 49.1%; with NCI-H460 lung, 62.5%; in the test with HOP-92 NSCLC it was 10.4%. Besides, the growth in the test with NCI-H522 lung was 46.4%; in the test on A549/ATCC NSCLC it was 48.7%; in the test on 786-0 renal, 56.1%; with COLO 205 colon, -33.4% (active); with DU-145 prostate it was 80.4%; in the test on K-562 leukemia, 11.4%. Also, the growth in the test on MALME-3M melanoma was -20.6% (active); with MDA-MB-231 breast, 59.1%; with RXF 393 renal, 23.2%; in the test with SF-268 CNS it was 58.9%; with SF-295 CNS, 71.9%; in the test on SF-539 CNS, 70.2%. Besides, the growth in the test on UACC-257 melanoma is -69.4% (active); in the test with M14 melanoma, -30.8% (active).

Take `COc1cc(C2CC(c3cccc(Nc4ccnc5cc(Cl)ccc45)c3)=NN2c2ccc(Cl)cc2)cc(OC)c1OC` (stereo not given): the growth with NCI-H23 lung is 73.8%; in the test with NCI-H226 lung it was 70.6%; in the test with NCI-H322M lung it was 81.4%; in the test with HOP-62 NSCLC, 76.7%; in the test on NCI-H460 lung, 36.4%; in the test with HOP-92 NSCLC it was 37.5%. The growth with NCI-H522 lung is 40.6%; in the test on A549/ATCC NSCLC it was 57%; in the test on 786-0 renal it was 54.5%; in the test on COLO 205 colon, 80.9%; in the test on DU-145 prostate, 75.1%; in the test with K-562 leukemia, 11.2%. Also, the growth was 44.5% in the test on MALME-3M melanoma; 67% in the test on MDA-MB-231 breast; 62.1% in the test with RXF 393 renal; 51.9% in the test on SF-268 CNS; 3.25% (active) in the test with SF-295 CNS; 43.3% with SF-539 CNS. The growth is 57.1% with UACC-257 melanoma and 25.4% in the test with M14 melanoma.

For the molecule `CC(=O)c1ccc(Nc2nc(Cl)nc(Oc3c(Cl)cccc3Cl)n2)cc1`, the growth in the test with NCI-H23 lung is 92.3%; in the test with NCI-H226 lung it was 74.9%; in the test with NCI-H322M lung it was 104%; in the test on HOP-62 NSCLC it was 101%; in the test on NCI-H460 lung it was 79.9%; in the test on HOP-92 NSCLC it was 81.2%. Moreover, the growth is 64.4% in the test with NCI-H522 lung; 83.8% with A549/ATCC NSCLC; 100% in the test on 786-0 renal; 99.7% with COLO 205 colon; 91.1% with DU-145 prostate; 82.5% in the test with K-562 leukemia. The growth with MALME-3M melanoma was 83.2%; in the test with MDA-MB-231 breast, 80%; in the test with RXF 393 renal, 101%; with SF-268 CNS, 91.3%; in the test on SF-295 CNS it was 89.6%; in the test with SF-539 CNS, 90.4%. The growth in the test on UACC-257 melanoma was 95.4%; in the test with M14 melanoma it was 101%.

Take `Clc1ccc(-c2nc(Br)cn3ccnc23)cc1`: the growth is 85.5% with NCI-H23 lung; 74.6% in the test on NCI-H226 lung; 93% with NCI-H322M lung; 84.3% in the test with HOP-62 NSCLC; 91.5% with NCI-H460 lung; 53.6% in the test on HOP-92 NSCLC. Further, the growth was 84.6% in the test with NCI-H522 lung; 104% in the test with A549/ATCC NSCLC; 97.7% in the test with 786-0 renal; 94.5% with COLO 205 colon; 91% in the test on DU-145 prostate; 90.2% in the test on K-562 leukemia. The growth in the test on MALME-3M melanoma was 103%; in the test on MDA-MB-231 breast it was 69.6%; in the test with RXF 393 renal it was 90.4%; in the test on SF-268 CNS it was 81.7%; with SF-295 CNS, 93.4%; in the test on SF-539 CNS, 81.6%. The growth in the test with UACC-257 melanoma is 95.8%; in the test with M14 melanoma it was 94.3%.
